Results taken from PubChem BioAssay AID736 (The Scripps Research Institute Molecular Screening Center, 2007).
Among all 97,000 compounds or so, about 210 (0.22%) were called active. The full list was thinned out, with actives kept by preference. Values without a mark were called inactive. No stated cut-off is given here; in the data, active means inhibition above about 45%; inactive means the rest.

The compounds below were run against Sphingosine 1-phosphate receptor 2 (Homo sapiens) (UniProt O95136) (assay: human S1P2 receptor antagonists, primary screen, cell-based (AID 736;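 further: CRE beta-lactamase reporter cells expressing human S1P2 stimulated with S1P; 0% = agonist at EC80 alone and 100% = agonist plus reference antagonist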)). Details: cell-based S1P2 antagonist assay, at 5 µM, hits give high values.
Chain of Sphingosine 1-phosphate receptor 2 (Homo sapiens) (O95136 whole entry, looked up): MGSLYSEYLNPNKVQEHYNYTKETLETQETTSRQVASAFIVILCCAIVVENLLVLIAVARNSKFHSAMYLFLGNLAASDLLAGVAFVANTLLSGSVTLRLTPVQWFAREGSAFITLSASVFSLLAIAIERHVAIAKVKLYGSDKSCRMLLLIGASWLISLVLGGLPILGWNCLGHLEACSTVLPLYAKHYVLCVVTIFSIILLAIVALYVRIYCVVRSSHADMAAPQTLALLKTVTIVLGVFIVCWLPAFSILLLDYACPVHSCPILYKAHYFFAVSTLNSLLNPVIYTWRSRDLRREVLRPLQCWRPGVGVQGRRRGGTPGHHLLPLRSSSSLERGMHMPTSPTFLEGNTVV

Row | SMILES | inhibition
1 | O=C(NCC1CCCO1)c1ccc2ccccc2n1 (stereo not given) | -13.9%
2 | CCOC(=O)C1(S(=O)(=O)c2ccccc2)CCN(Cc2ccccc2)CC1 | 17%
3 | CCOC(=O)c1ccccc1NS(=O)(=O)c1ccc(OC)cc1 | -9.6%
4 | Cc1cc(C)n2nc(C(=O)NC(C)(C)C)nc2n1 | -24.4%
5 | CC(C)CCOc1ccc(C(=O)C[N+]2(C)CCOCC2)cc1 | 8.2%
6 | O=C(Nc1ccc2ccccc2c1)Nc1ccc2snnc2c1 | -5.16%
7 | O=C(NCCCN1CCCCC1)c1ccc2c(c1)NC(=O)C(N1CCOCC1)S2 (stereo not given) | 14.6%
8 | CC(=O)NS(=O)(=O)c1ccc(NC(=S)NC(=O)C(C)(C)C)cc1 | 1.69%
9 | Cn1c(NN)nc2sc3c(c2c1=O)CCC3 | -7.52%
10 | Cc1cc(C)c([N+](=O)[O-])cc1-c1ccc(/C=N/NC(=O)c2nonc2N)o1 | -20.8%
11 | C=CCN(C(=O)Nc1ccc2oc(C)nc2c1)c1ccccc1 | 3.19%
12 | Cc1ccc(S(=O)(=O)NCCSC(C)(C)C)cc1 | -2.88%
13 | CCC(C)NC(=O)c1ccccc1NC(=O)c1ccccc1N(C)S(C)(=O)=O (stereo not given) | -10.9%
14 | CCOc1cc(-c2cc(-c3ccc(OC)cc3)nc(N)c2C#N)ccc1O | -25.8%
15 | c1cnc(Nc2nc(-c3ccc4ccccc4c3)cs2)nc1 | 10.4%
16 | CC1(C)C2CCC13CS(=O)(=O)NC3C2 (stereo not given) | 2.66%
17 | CCN1CCCC1CNc1ncnc2c1[nH]c1ccc(F)cc12 (stereo not given) | -0.72%
18 | CCSc1nnc(NC(=O)c2ccc(C)cc2)s1 | 0.05%
19 | COc1cccc(/C=N\Nc2nncc(-c3ccccc3)n2)c1 | 20.6%
20 | COc1cc(/C=C(/NC(=O)c2ccccc2)C(=O)Nc2cccc(O)c2)c([N+](=O)[O-])cc1OC | -3.81%
21 | Cc1cccc(C)c1OC(=O)CSc1nnc(-c2ccccc2)o1 | -20%
22 | O=C(Nc1ccc(Cl)cc1)c1ccsn1 | 11.1%
23 | COc1ccc(C(=O)Cc2cnn(-c3ccccc3)c2)c(O)c1 | -22.1%
24 | CS(=O)(=O)Nc1cccc(C2=NN(S(=O)(=O)c3ccccc3)C(c3cccs3)C2)c1 (stereo not given) | 21.1%
25 | CC(C)N(c1ccccc1)c1ncnc(NCCC(=O)O)c1[N+](=O)[O-] | 15.5%

Row | SMILES | inhibition
26 | COC(=O)C(NC(=O)c1ccc(OC)cc1)(Nc1ncc(S(=O)(=O)c2ccc([N+](=O)[O-])cc2)s1)C(F)(F)F (stereo not given) | 19.9%
27 | CCCCCCC(=O)Nc1nc(C)c(-c2csc(Nc3cc(Cl)ccc3OC)n2)s1 | 8.39%
28 | CC1CCN(CC(=O)c2c[nH]c3ccccc23)CC1 | 12.6%
29 | O=C(Nc1cccc2ncccc12)c1ccc(-c2ccc(Cl)cc2Cl)o1 | 20.4%
30 | COc1ccc(Br)cc1CN1CCN(C(=O)c2cccc(OC)c2OC)CC1 | -12.2%
31 | COc1ccc(N2CCN(Cc3ccc(Br)s3)CC2)cc1 | -19.3%
32 | CCC(C)NC(=O)CSC1=Nc2ccccc2C2=NC(CCC(=O)NCc3ccco3)C(=O)N12 (stereo not given) | 1.95%
33 | O=C1Cc2ccccc2Sc2ccc(Cl)cc21 | 1.39%
34 | CC(=O)Nc1cc(C(=O)O)ccc1S(=O)(=O)c1ccc(Cl)cc1 | 3.81%
35 | CCN(CC)Cc1csc2ccc(Br)cc12 | -1.56%
36 | Cc1ccc(O/C=C2\OC(=O)c3ccccc32)cc1 | -18.2%
37 | COC(=O)c1cccc(-n2[nH]nnc2=S)c1 | 15.5%
38 | CC(=O)NNc1cc(=O)c2c(=O)n(C)c(=O)n(C)c2[nH]1 | 22.2%
39 | c1ccc(CC2CCN(c3nc4ccccc4n4cnnc34)CC2)cc1 | -5.6%
40 | Clc1ccccc1SCc1nc2ccccc2[nH]1 | 11.2%
41 | Fc1ccc(-n2c(Cc3ccccc3)nnc2SCc2nc(-c3ccc(Cl)cc3)no2)cc1 | -18.9%
42 | COc1ccc(C(=O)Nc2nc(-c3ccc(S(=O)(=O)N4CCOCC4)cc3)cs2)cc1 | 19.7%
43 | O=C(Nc1ccn(Cc2ccccc2F)n1)c1ccc(COc2ccc(Cl)cc2Cl)o1 | 6.95%
44 | CCOc1cccc(C(=O)Nc2nnc(-c3cccs3)s2)c1 | -13.1%
45 | O=C(CCS(=O)(=O)c1cccc2nsnc12)N1CCN(c2ccccc2F)CC1 | 11.1%
46 | Brc1ccc(-c2nnc(-c3ccccc3)o2)o1 | -21.1%
47 | CCN(CC)C(=O)CSc1nc2ccccc2o1 | 3.55%
48 | COc1cccc(NC(=O)Cc2ccc(C)cc2)c1 | -17%
49 | COc1ccc(C2CC(=O)Nc3sc(=N)c4c(N)c(C#N)c(N)nc4c32)cc1OC (stereo not given) | -38.4%
50 | CC1CCN(C(=O)CN(c2ccc(Oc3ccccc3)cc2)S(C)(=O)=O)CC1 | -1.57%

Row | SMILES | inhibition
51 | Cc1cc(-c2ccc(/C=N/n3cnnc3)o2)c([N+](=O)[O-])cc1C | 1.7%
52 | Cc1ccc(N2CCN(/N=C/c3cccs3)CC2)cc1 | 22.6%
53 | O=C1CCCN1CCCNc1ncnc2c1[nH]c1ccccc12 | 15.4%
54 | CCNC(=S)Nc1cccc(Cl)c1C | 13.9%
55 | O=C1c2ccccc2NC(c2ccc(-c3cccc(Cl)c3)o2)N1O (stereo not given) | 9.34%
56 | Clc1ccc(CSc2nnc(/C=C/c3ccccc3)o2)c(Cl)c1 | -0.17%
57 | Cc1csc(OCC(=O)Nc2ccc(C)c(C)c2)n1 | 6.53%
58 | O=C(NC1CCCCC1)c1ccc(CNc2c(N3CCOCC3)c(=O)c2=O)cc1 | -21.1%
59 | CC(C)(C)c1ccc(C(=O)CSc2ncn[nH]2)cc1 | 19.4%
60 | Cc1nc2ccccc2cc1O | -18.9%
61 | CC(C)OCCCNc1ncnc2c1[nH]c1ccc(F)cc12 | 65.9% (active)
62 | COC(=O)CN(C(=S)Nc1ccc(Cl)cc1)C1CC(=O)N(c2ccc(OC)cc2)C1=O (stereo not given) | 54.6% (active)
63 | CCc1ccc(C2C(C#N)=C(N)Oc3n[nH]c(CC(=O)OC)c32)cc1 (stereo not given) | -30.6%
64 | Cc1cc(C)cc(OCC(=O)Nc2nc3ccc([N+](=O)[O-])cc3s2)c1 | 4.48%
65 | C=CCNC(=O)c1csc(-c2ccccc2)n1 | 5.01%
66 | Fc1ccc2[nH]c3c(N4CCN(Cc5ccc6c(c5)OCO6)CC4)ncnc3c2c1 | 80.7% (active)
67 | COc1ccc(Cl)cc1NC(=O)CN(C)C(=O)CNC(=O)C12CC3CC(CC(C3)C1)C2 | -3.56%
68 | COc1ccc(Nc2ncc(C(=O)N3CCN(c4ccccc4OC)CC3)c3ccccc23)cc1 | -4.51%
69 | CCc1ccccc1NC(=O)/C(=C/c1ccccc1)c1ccccc1 | 9.77%
70 | CC(N=Cc1nc(-c2ccccc2)oc1O)c1ccccc1 (stereo not given) | -15.5%
71 | CC(C)(C)n1nnnc1C(c1ccc(F)cc1)N1CCN(Cc2ccc3c(c2)OCO3)CC1 (stereo not given) | 9.67%
72 | N=c1oc2ccccc2cc1C(=O)N/N=C/c1ccccc1 | 10.7%
73 | Cc1ccc(-c2ccnc3nc(Sc4ncc(C(F)(F)F)cc4Cl)nn23)cc1 | -3.44%
74 | CCn1c(SCc2ccc(C)cc2)nnc1-c1nn(-c2ccccc2)ccc1=O | 7.22%
75 | CCOC(=O)c1sc(NC(=O)CSc2nc(C)cc(C(F)(F)F)n2)c(C#N)c1C | -9.87%

Row | SMILES | inhibition
76 | CC(C)(C)c1ccc(C(=O)NNC(=O)Cc2ccccc2)cc1 | -7.08%
77 | Cc1ccc(N(Cc2ccc(C(=O)Nc3ccccc3C(=O)NCc3ccco3)cc2)S(C)(=O)=O)cc1C | 29.7%
78 | CS(=O)(=O)N1CCN(c2ccc(C(=O)NC3C4CC5CC(C4)CC3C5)cc2[N+](=O)[O-])CC1 (stereo not given) | -2.62%
79 | O=C(CSCc1c(Cl)cccc1Cl)NN1C(=O)c2ccccc2C1=O | 7.21%
80 | O=[N+]([O-])c1ccccc1/C=N/n1c(COc2ccccc2)n[nH]c1=S | 18.3%
81 | O=C(O)C1CCN(C(=O)OCc2ccccc2)CC1 | 9.58%
82 | O=C(CCCN1C(=O)c2cccc3cccc(c23)C1=O)N1CCN(Cc2ccc3c(c2)OCO3)CC1 | 13.4%
83 | O=C1c2ccccc2C(=O)N1CCC(c1ccccc1)c1ccco1 (stereo not given) | 11.1%
84 | O=C(Nc1cccc2ccccc12)c1onc2c1CCCC2 | -13%
85 | Cc1ccc(/C=N/NC(=O)C2=NNC(c3ccccc3)(c3ccccc3)C2)c(O)c1 | -25.5%
86 | Cc1cc(C=O)c(C)n1-c1ccc(NC2CCCCC2)c([N+](=O)[O-])c1 | 4.51%
87 | COc1ccc(C(F)(F)F)cc1N/C=C\c1nnnn1-c1ccc(C)cc1 | -17.3%
88 | CC(=O)N1CCCc2cc(S(=O)(=O)CCC(=O)N3CCN(c4ccccc4)CC3)ccc21 | 0.06%
89 | O=C(/C=C/c1ccc(Cl)cc1Cl)c1cccnc1 | -15.8%
90 | COc1cccc(N2CCN(C3CC(=O)N(c4ccc(Cl)cc4)C3=O)CC2)c1 (stereo not given) | -1.94%
91 | O=C(Nc1nccs1)c1cc(S(=O)(=O)N2CCOCC2)c(Cl)cc1Cl | 0.95%
92 | O=C(Nc1ccccc1)c1nnsc1S(=O)(=O)c1ccc(Cl)cc1 | 61.4% (active)
93 | CC(C)CC[n+]1ccn(C2=C([O-])c3ccccc3C(=O)/C2=N\S(=O)(=O)c2ccccc2)c1 | 18.2%
94 | FC(F)(F)c1cccc(NC(=S)Nc2cccc(Cl)c2)c1 | -0.66%
95 | CCOc1c(Br)cc(/C=C2\C(=O)N(CCC#N)N=C2C)cc1OC | -33.3%
96 | CCCSC(=S)NC1CCS(=O)(=O)C1 (stereo not given) | 15.8%
97 | CCOc1ccc(C(O)Cc2nc3ccccc3n2C)cc1 (stereo not given) | -0.2%
98 | O=C(Nc1ccc2c(c1)OCCO2)c1ccc(Cl)c(S(=O)(=O)N2CCCCC2)c1 | -2.73%
99 | Cc1nnsc1S(=O)(=O)Cc1ccccc1Cl | 6.79%
100 | COc1cc(N2CCCC2)c(OC)cc1/C=C(/C#N)c1cccc(Br)c1 | -9.11%
